Laboratory results as given in PubChem BioAssay AID1903 (Southern Research Specialized Biocontainment Screening …, 2009).
Screen size: about 310,000 compounds; about 1,200 (0.39%) were called active. No rule for the calls is given here. These entries were drawn from the full list. Entries with a potency or affinity are not part of this list.

molecular target: Large T antigen (Simian virus 40) (UniProt P03070); test: TAg ATPase/helicase activity blockers – biochemical (AID 1903); details: SV40 large T antigen ATPase/helicase inhibition assay; at 20 µM; hits give high values
Sequence (P03070 whole entry, looked up): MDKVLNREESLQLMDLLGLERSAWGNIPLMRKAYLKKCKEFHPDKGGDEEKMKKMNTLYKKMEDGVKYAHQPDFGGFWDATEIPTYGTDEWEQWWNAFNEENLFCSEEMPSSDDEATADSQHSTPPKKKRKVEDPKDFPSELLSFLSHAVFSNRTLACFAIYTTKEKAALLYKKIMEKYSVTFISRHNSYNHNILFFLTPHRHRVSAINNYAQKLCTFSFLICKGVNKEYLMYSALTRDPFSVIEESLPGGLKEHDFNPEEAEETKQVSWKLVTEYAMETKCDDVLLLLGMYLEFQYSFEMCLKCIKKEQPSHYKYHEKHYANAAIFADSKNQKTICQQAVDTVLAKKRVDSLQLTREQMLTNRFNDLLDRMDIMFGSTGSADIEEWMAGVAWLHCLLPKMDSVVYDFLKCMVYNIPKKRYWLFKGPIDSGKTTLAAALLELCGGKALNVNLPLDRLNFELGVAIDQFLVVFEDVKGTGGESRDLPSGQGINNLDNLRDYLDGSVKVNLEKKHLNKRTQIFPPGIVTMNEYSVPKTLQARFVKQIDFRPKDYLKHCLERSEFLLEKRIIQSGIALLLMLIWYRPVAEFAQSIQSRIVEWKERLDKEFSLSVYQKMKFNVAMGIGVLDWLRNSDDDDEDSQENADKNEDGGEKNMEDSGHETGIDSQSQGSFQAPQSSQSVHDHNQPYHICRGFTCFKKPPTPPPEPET

inhibition, inactive:
CC1CN=C(Nc2cccc(S(=O)(=O)N(C)C)c2)S1 (stereo not drawn) 21.1%
CCOC(=O)C(=CNc1ccc(NC2=NCC(C)S2)cc1)C(=O)OCC (stereo not drawn) 12%
Cc1cccc2cc3c(nc12)-c1ccccc1C3=O 7.99%
Cc1ccc(Cl)c(OC(=O)C2CSC3(C)CCC(=O)N23)c1 (stereo not drawn) 28%
CC(C)Sc1nc2ccccc2n1CC(=O)NCc1ccc2c(c1)OCO2 10.4%
O=C(c1cnn(-c2ccccc2)c1)c1ccccc1O -1.98%
O=C(O)/C=C/c1cnn(-c2ccccc2)c1 6.6%
CCN(CC)S(=O)(=O)c1ccc(N=Nc2c(N)[nH]c(=O)[nH]c2=O)cc1 12.4%
O=C(CCn1c(=S)[nH]c2ccccc2c1=O)NCCc1ccc(Cl)cc1 7.2%
O=C(CCn1c(=S)[nH]c2ccccc2c1=O)NCCc1ccccc1 4.97%
CC(=O)NC(CC(=O)N1CCCC1)c1ccccc1 (stereo not drawn) 21.8%
O=C(NCc1ccc2c(c1)OCO2)c1ccc2c(c1)S(=O)(=O)c1ccccc1C2=O 0.8%
Cn1c(=O)oc2cc(S(=O)(=O)NC3CCCCC3)ccc21 -17.1%
Cn1c(=O)oc2cc(S(=O)(=O)NC3CCCCCCC3)ccc21 -1.85%
CCCCC(=O)Nc1ccc(C(=O)NCCc2ccc(S(N)(=O)=O)cc2)cc1 1.78%
N=c1c2c(ncn1Cc1ccco1)Oc1cc(O)ccc1C2c1ccccc1 (stereo not drawn) 26.2%
O=C1NN(c2ccccc2)C(=O)/C1=C/c1cccs1 28.5%
O=C1NN(c2ccccc2)C(=O)/C1=C\c1ccccc1 17.5%
COc1ccc(-c2nc(CS(=O)(=O)CC(=O)NCCCc3ccccc3)c(C)o2)cc1 -0.82%
O=C(OCC(=O)N1CCCc2ccccc21)c1cc(S(=O)(=O)N2CCOCC2)ccc1Cl 15.5%
O=C(COc1ccc2ccccc2c1Br)NCc1ccccn1 9.07%
Cc1cccc(C)c1NS(=O)(=O)c1cc2c3c(c1)CC(=O)N3CCC2 -3.87%
Cc1ccc(S(=O)(=O)Nc2ccc(N(C)C)cc2)cc1 37.5%
CN(C)c1ccc(S(=O)(=O)c2ccc(Cl)cc2)cc1 1.2%
Cc1ccc(NS(=O)(=O)c2cc3c4c(c2)CC(=O)N4CCC3)cc1C 7.5%
CCN(CC)S(=O)(=O)c1cc(NS(=O)(=O)c2cccc(Cl)c2)ccc1C 2.93%
CN(C)c1ccc(NS(=O)(=O)c2cc(Cl)ccc2Cl)cc1 25.6%
O=C(CN1C(=O)C(=O)N(Cc2ccco2)C1=O)c1c[nH]c2ccccc12 28.3%
C=CCc1ccc(OCCOCCOc2ccccc2[N+](=O)[O-])c(OC)c1 -1.8%
C=CCOc1ccc(C2c3c(oc4ccccc4c3=O)C(=O)N2CCCN2CCOCC2)cc1 (stereo not drawn) 10.1%
O=C(COn1nnc2ccc(Cl)cc21)Nc1ccc(F)cc1 19.7%
COc1cc(/C=C2\N=C(C)OC2=O)cc(Cl)c1OC(C)=O 13.6%
CC(=O)NC1CC2CCCC(C1)N2S(=O)(=O)c1cccc(F)c1 (stereo not drawn) 2.38%
COc1ccc(S(=O)(=O)Nc2cccc(-c3ccc4nncn4n3)c2)c(OC)c1 12.4%
Cc1ccc(Nc2c(-c3ccc(C)o3)nc3ncccn23)cc1 33.8%
Brc1ccc(-c2nc3ncccn3c2NC2CCCCC2)o1 12.4%
Cc1ccc(-n2cc(CCCCCCCCC(=O)O)nn2)cc1 8.47%
COc1ccc(/C=N/NC(=O)CN2CCSCC2)c(OC)c1 17.5%
COc1ccc(NC(=O)/C=C/C(=O)O)cc1Cl 4.09%
COC(=O)/C=C/C(=O)Nc1cccc(C(F)(F)F)c1 17.3%
O=C(CCCC(=O)c1ccc(O)cc1)c1ccc(O)cc1 9%
CCCCC(=O)c1ccc(O)cc1 4.42%
COc1ccc(N2CCN(C(=O)C3COc4ccccc4O3)CC2)cc1 (stereo not drawn) 15.2%
O=C(O)CCCC(=O)N(Cc1ccccc1)Cc1ccccc1 8.76%
COc1ccc(OC)c(S(=O)(=O)N2CCC(C(=O)N3CCc4ccccc4C3)CC2)c1 -3.29%
Cc1ccc(C(=O)Nc2nc(=O)n(C(=O)c3ccccc3Cl)s2)cc1 6.99%
CN(C)c1ccc(Nc2ccc([N+](=O)[O-])cn2)cc1 32.5%
COc1ccc(Nc2cc(Nc3ccc(OC)cc3)ncn2)cc1 6.82%
COc1ccc(S(=O)(=O)N2CCCN(CC(=O)Nc3ccc4c(c3)OCO4)CC2)cc1 -44.5%
O=C(COC(=O)C1=COCCO1)NC1CCCCC1 4.07%
COC(=O)C1=C(C)N=c2s/c(=C3\C(=O)Nc4ccccc43)c(=O)n2C1c1ccccc1 (stereo not drawn) 12.3%
CCOC(=O)C1=C(C)N=c2s/c(=C3/C(=O)Nc4ccccc43)c(=O)n2C1c1ccc(C)cc1 (stereo not drawn) 24.6%
O=C(CCCC(=O)NCCc1ccccc1)NCCc1ccccc1 3.18%
Cc1ccc(S(=O)(=O)N2CCCC(c3nc(-c4ccc(C)o4)no3)C2)cc1 (stereo not drawn) 6.08%
Cc1ccc(-c2noc(C3CCCN(S(=O)(=O)c4ccc5ccccc5c4)C3)n2)o1 (stereo not drawn) -0.86%
CC(C)(C)c1cc(-c2nc(N)nc(N)n2)cc(C(C)(C)C)c1 6.71%
COc1cccc(CN2CCCC(N3CCc4ccccc4C3)C2)c1O (stereo not drawn) 11.4%
CC1CCN(C2=C(NS(=O)(=O)c3ccc(Cl)cc3)C(=O)c3ccccc3C2=O)CC1 16.2%
COc1ccc(NC(=O)Nc2ccc(O)c3ccccc23)cc1 27.9%
COc1ccc(C(=O)Nc2cccc3ccccc23)cc1 16.2%
CC1(C)Cc2ccccc2C(=C(C#N)C#N)N1 4.69%
CCOC(=O)c1ccc(NC(=O)c2cc3ccccc3o2)cc1 8.26%
O=C1N/C(=C/c2ccc(Br)cc2)C(O)=C1C=NCc1ccccc1 4.99%
O=C1N/C(=C\c2ccccc2)C(O)=C1C=NCc1ccccc1 18.3%
COC1=C(Nc2ccccc2)C(=O)c2ccccc2C1=O -28.6%
COC1=C(Nc2ccc(C)cc2)C(=O)c2ccccc2C1=O 3.75%
Cc1ccc(-c2nc(CS(=O)CC(=O)NCCN3CCOCC3)c(C)o2)cc1 (stereo not drawn) -1.85%
CC(=O)Cc1nsc(Nc2ccc(F)cc2)n1 5.39%
CCOc1ccc(NC(=O)CN(C)CC(=O)Nc2ccc(Br)cc2F)cc1OCC 2.33%
COC(=O)CCCC1=CC2=CC(=O)C(C)(OC(=O)c3ccc(Cl)nc3)C(=O)C2=CO1 (stereo not drawn) 23.8%
Cc1ccc(NC(=S)NNc2ccc([N+](=O)[O-])cc2S(=O)(=O)Nc2ccccc2C(=O)O)cc1C 31.6%
O=C(O)c1ccccc1Nc1ccc(OC(F)F)cc1 10.8%
CCN(CC)S(=O)(=O)c1ccc(/C=C/C(=O)OCC(=O)Nc2ccc(S(N)(=O)=O)cc2)cc1 0.26%
O=C(COc1ccc(Cl)cc1)NC1=NN(c2ccccc2)C(=O)C1 18.7%
CC(=O)NC1=NN(c2ccccc2)C(=O)C1 13.1%
COc1ccc(-c2nc3cc(C)ccn3c2NC(=O)c2ccccc2OC)cc1 9.33%
COc1ccc(NC(=O)CSCC(=O)NCCc2ccccn2)cc1 0.35%
CNCCc1ccccn1 13.3%
COCCN1Cc2cccc(C(=O)Nc3cccnc3)c2C1=O 1.93%
COc1cccc(CC(=O)OCC(=O)N(C)CC(=O)Nc2ccc(Cl)c(C(F)(F)F)c2)c1 5.39%
CCOc1ccccc1N(CC(=O)NC1CCCCC1)C(=O)CCC(=O)Nc1cc(C)ccn1 -4.71%
Brc1ccc(-c2csc(NNC3=NCCCCC3)n2)cc1 21.1%
c1ccc(-c2csc(NC3=NCCCCC3)n2)cc1 -1.35%
O=C1NC(=O)/C(=C/c2ccc(N3CCOCC3)o2)N1 35.9%
CCOC(=O)CN1C(=O)S/C(=C/c2ccc(N3CCCCC3)o2)C1=O -40.7%
COC(=O)CN1C(=O)S/C(=C/c2ccc(N3CCCCC3)o2)C1=O 22.2%
O=C1NC(=O)/C(=C\c2ccc(N3CCOCC3)o2)N1 12.2%
COc1ccc(-c2cn(Cc3ccc(C(N)=O)cc3)c(CCN)n2)cc1 15.2%
CCc1ccc(N2CC(C(=O)Nc3cc(C)on3)CC2=O)cc1 (stereo not drawn) 7.18%
COc1ccc(S(=O)(=O)N2CCc3cc4c(cc3C2C)OCCCO4)cc1 (stereo not drawn) -0.77%
O=C(/C=C/c1cccc([N+](=O)[O-])c1)NCC1CCCO1 (stereo not drawn) 1.2%
CCNc1c(NC(=O)C2CCC(C)CC2)c(=O)oc2ccccc12 (stereo not drawn) 7.89%
N#CCn1nnc(-c2ccc3c(c2)OCO3)n1 5.17%
COc1cc2nc(C3CCC3)nc(N3CCN(c4ccccn4)CC3)c2cc1OC 3.99%
CC(C)(C)OC(=O)N/N=C\c1ccc([N+](=O)[O-])s1 9.37%
O=C(N/N=C/c1ccc(N2CCOCC2)s1)c1ccccc1Cl 19.1%
Clc1cccc(N/N=C/c2ccc(N3CCOCC3)s2)c1 0.11%
O=C(N/N=C/c1ccc(N2CCOCC2)s1)c1ccccc1Br 28.7%
